From PubChem BioAssay
CYP2C19 act: human CYP2C19 activators, primary screen, biochemical, luminescence; Cytochrome P450 2C19 (Homo sapiens), P33261; recombinant CYP2C19, luciferin-H EGE luminescence; active compounds read high; 0 = fully inhibited enzyme, 1 = untreated enzyme; activation factor at 5 µM; 96,000 tested, under 10 active; AID 1025, 2008;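 active = activation factor of at least 2 at 5 µM in the primary screen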;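 note: 0 = wells with 2.5 mM tranylcypromine and 1 = vehicle-only wells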
Target sequence (P33261 whole entry, looked up): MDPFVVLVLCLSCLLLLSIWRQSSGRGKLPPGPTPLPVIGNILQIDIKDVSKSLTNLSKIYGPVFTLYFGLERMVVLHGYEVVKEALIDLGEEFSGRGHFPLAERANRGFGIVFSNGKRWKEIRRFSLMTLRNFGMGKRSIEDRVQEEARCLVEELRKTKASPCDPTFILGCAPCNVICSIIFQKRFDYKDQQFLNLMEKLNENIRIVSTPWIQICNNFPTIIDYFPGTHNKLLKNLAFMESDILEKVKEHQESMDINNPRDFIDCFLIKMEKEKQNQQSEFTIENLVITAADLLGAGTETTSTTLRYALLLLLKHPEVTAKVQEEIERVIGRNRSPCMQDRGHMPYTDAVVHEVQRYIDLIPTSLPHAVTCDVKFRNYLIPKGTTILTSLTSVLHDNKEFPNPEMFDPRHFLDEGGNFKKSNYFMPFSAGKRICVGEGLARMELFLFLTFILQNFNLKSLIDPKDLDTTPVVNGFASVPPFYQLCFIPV
PLAP act: PLAP enzyme activators, biochemical, luminescence, HTS; Alkaline phosphatase, placental type (Homo sapiens), P05187; purified PLAP enzyme, luminescent substrate read-out; active compounds read high; activation fold at 20 µM; 96,000 compounds, 1.2% hits; AID 696, 2007; in the data active = activation fold above about 2
CYP2C9 activ: human CYP2C9 activators, primary screen, biochemical, luminescence | recombinant CYP2C9, luciferin-H conversion; active compounds read high; factor 1 = untreated enzyme, 0 = blocked | activation factor at 5 µM | 96,000 compounds, 1.4% hits | AID 1024, 2008;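 active = activation factor of 2 or more for CYP2C9 at a 5 µM dose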;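 note: 0 = sulfaphenazole-blocked wells and 1 = vehicle-only wells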
CYP2C9 inh: blockers of cytochrome P450 2C9 activity – biochemical, luminescence, ADME assay, primary screen | CYP2C9 Supersomes, luciferin-H conversion | inhibition, % at 5 µM | 96,000 compounds, 20% hits | AID 777, 2007;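 active = blocking of liver enzyme CYP2C9 beyond about 50% at 5 µM, limit read from the data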
CYP2C19 inhib: blockers of cytochrome P450 2C19 activity – biochemical, luminescence, ADME assay, primary screen. AID 778, 2007. CYP2C19 Supersomes, luciferin-H EGE luminescence, 30 min. 96,000 compounds, 21% hits. P33261. inhibition, % at 5 µM;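 active = CYP2C19 inhibition above a set limit at 5 µM in the primary screen, cut at about 50% in these data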;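 note: plate controls were negative control wells for no effect and 2.5 mM tranylcypromine positive control for full effect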
Starred values were filed as active, the others as inactive; . = no result shown. Rows were chosen to be rich in hits. Some 31% of all compounds tested hit in one or more screens of this group.

SMILES	CYP2C19 act	PLAP act	CYP2C9 activ	CYP2C9 inh	CYP2C19 inhib
Cc1oc2c(C)c3oc(=O)c4c(c3cc2c1C)CCC4	0.2	0.9	0.7	28	80*
CCCn1c(-c2cccs2)nc2nc3ccccc3nc21	0.9	0.9	0.5	47	14
Brc1ccc(C2Nc3cccc4cccc(c34)N2)o1	0.3	0.9	0.8	20	71*
COc1cc(S(=O)(=O)Nc2cccnc2)ccc1F	0.7	1	1	4	25
Cc1occc1-c1nc(-c2ccccn2)no1	0.2	1.1	0.5	48	76*
c1csc(-c2nc3nc4ccccc4nc3n2Cc2ccc3c(c2)OCO3)c1	0.1	1.5	0	96*	90*
CCCCn1c(=N)n(CC(O)COc2ccc(C)cc2)c2ccccc21 (stereo not drawn)	0.5	1.8	1	4	52*
Cc1ccc(C(=O)Nc2cc3c(cc2Cl)OCCCO3)cc1	.	0.9	.	.	.
CCOc1ccc(NS(=O)(=O)c2ccc(N)cc2)cc1	0.5	0.9	0.3	70*	54*
Cc1c(NC(=O)CN2CC(C)OC(C)C2)c(=O)n(-c2ccccc2)n1C (stereo not drawn)	1	1	1.1	-6	0
CSc1ncccc1-c1nc2ccccc2[nH]1	1.1	1.1	0.9	13	-8
CCC(C)NC(=O)/C(=C/c1ccco1)c1ccccc1 (stereo not drawn)	0.9	1.1	0.9	7	14
O=C(NNC(=S)Nc1ccccc1)c1cccc(Br)c1	0.3	1.2	0.4	62*	66*
O=C(CSc1nc2ccccc2o1)NCC(=O)c1ccccc1	0.4	1.1	1.1	-11	61*
CC1CN(C)C(c2ccccc2)C(C)C12NC(=O)NC2=O (stereo not drawn)	0.9	1	1	-1	7
COc1ccc(C(=O)Nc2cccc(-c3nc4ncccc4o3)c2C)cc1	0.9	0.9	0.4	64*	13
O=C(COc1ccc(Cl)cc1)NCc1nnc(SCC(=O)N2CCCc3ccccc32)o1	1	0.9	0.8	18	-3
COC(=O)C1=C(C)NC(=O)/C1=C\c1cc(C)n(-c2c(C)cccc2C)c1C	0.6	1.3	0.4	56*	44
COc1ccc(N2C(=O)C3C4C=CC(C5CC45)C3C2=O)c([N+](=O)[O-])c1 (stereo not drawn)	0.6	1.1	2*	-102	38
CCC(C)n1c(SCC(=O)Nc2ccccc2C(F)(F)F)nc2ccsc2c1=O (stereo not drawn)	0.5	1	0.3	72*	46
CN(C)c1nc(Nc2ccc(Cl)cc2)nc(OCC#N)n1	1.1	1.2	1	4	-7
O=C(COc1cccc2ccccc12)N1c2ccccc2CCc2ccccc21	0.2	1.3	0.2	84*	76*
Cc1n[nH]c(=S)n1/N=C/c1ccc(OCc2ccc(Cl)cc2)cc1	1.2	1	1.1	-10	-16
O=C(COc1ccc(-c2nnco2)cc1)N1CCN(S(=O)(=O)c2ccc3ccccc3c2)CC1	0.7	1.3	1.1	-7	29
COc1ccc(Cl)cc1C(=O)NCC(C)C	0.9	1.1	3.1*	-213	14
SMILES	CYP2C19 act	PLAP act	CYP2C9 activ	CYP2C9 inh	CYP2C19 inhib
Cc1cc(OCC(=O)N2CCc3ccccc3C2)c2c(-c3ccccc3)cc(=O)oc2c1	0.1	1.7	0	97*	86*
COc1ccc2[nH]c3nc(SCc4nnc(-c5ccc(C)cc5)o4)nnc3c2c1	0.5	1.4	0.3	72*	52*
COC(=O)c1ccccc1NC(=O)C1CCCC1	0.4	1	1.4	-39	57*
COc1ccccc1N1CCN(Cc2nc3ccsc3c(=O)[nH]2)CC1	0.9	1	0.9	11	10
O=C(OCc1c(Cl)nc2sccn12)c1cc2c(s1)CCCC2	1.1	1.1	1.2	-24	-11
COc1cc(OC)c2c(c1)C(=O)c1cc(OC)cc(OC)c1C2=O	1	0.9	1	2	4
Cc1ccc(-n2c(O)c(/C=N/n3cnnc3)c3ccccc3c2=O)cc1	0.9	1.1	0.1	91*	8
Cc1nc(P(=O)(c2ccccc2)c2ccccc2)c(N2CCOCC2)o1	1	1.4	0.7	26	0
CCc1nc(NCCc2ccccn2)c2nnn(Cc3ccccc3F)c2n1	0.3	1.4	0.3	67*	69*
Cc1ccc(CCN2CC(C(=O)NCCCN3CCCCCC3)CC2=O)cc1 (stereo not drawn)	1.1	1.3	1.1	-10	-13
Cc1nc(C(=O)Nc2cccc(Cl)c2)nn1-c1cc(OC(C)C)c(Cl)cc1Cl	0.4	1.3	0.3	70*	62*
O=P(Cc1ccncc1)(c1ccccc1)c1ccccc1	0.4	1	1	-3	60*
CCOc1ccc(OCC)c(NC(=O)CSc2nnc(-c3cccnc3)o2)c1	0.8	1	0.7	31	24
CN(C1CCCCC1)S(=O)(=O)c1ccc(S(=O)(=O)N2CCN(CCC#N)CC2)cc1	1.1	0.9	1	2	-7
Cc1cc(C)c(S(=O)(=O)c2ccccc2C)c(Oc2ccccc2)n1	0.3	1.3	0.4	56*	69*
COc1ccc(-c2c(-c3ccc(O)cc3O)n[nH]c2C)cc1OC	0	.	0.1	92*	100*
COc1ccc(N(C(=O)c2ccc(Cl)cc2)C2=CC3CCC(C2)N3C)cc1 (stereo not drawn)	1	1.6	0.8	23	3
COC(=O)CSc1nnc(C)n1-c1cccc(C#N)c1	1.2	0.9	1.2	-18	-23
O=C1CCC(C(=O)NCCCn2ccnc2)N1 (stereo not drawn)	1.1	1	1.2	-16	-7
Cc1noc(C)c1C(=O)OCC(=O)Nc1cc(Cl)ccc1Oc1ccccc1	0.6	1.2	0.4	63*	39
CCn1c(SCC(=O)N2CCCc3ccccc32)nnc1-c1c[nH]c2ccccc12	0.2	0.9	1.1	-12	76*
Cc1ccc(N(C(C)C(=O)N2CCC(C)CC2)S(C)(=O)=O)cc1C (stereo not drawn)	0.8	1.2	1.2	-22	22
COc1ccccc1NC(=O)CSc1nc(C)c2c(c1C#N)CCCC2	0.8	1.1	0.8	19	22
O=C(CCN1CCN(Cc2ccccc2)CC1)Nc1cccc(Cl)c1	0.6	1.7	0.5	54*	39
O=C(CNC(=O)c1ccco1)OCc1ccc(Cl)cc1	0.2	1	0.8	19	82*
